We go through 6 compounds from PubChem BioAssay (NCI).

Several values for one entry are separate records, joined by “and”; a condition that tells them apart may be missing. Equal values may be shown once. About 83,000 compounds went through this panel and 20% of them were active in at least one assay; those are over-represented in the sample as a whole.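 Single-concentration screen, 48 h exposure, 96-well plates. Endpoint: percent growth. Below 10 = active.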 Activity calls are given as the source filed them.

Holding throughout (assay): NCI-60 one-dose screen, 48 h (100 = growth as untreated, 0 = no growth, -100 = all killed)
What all share (details): 10 µM unless noted

The test system of test [1] is NCI-H23 lung.
The subject of test [2] is NCI-H226 lung.
The test system of test [3] is NCI-H322M lung.
Test [4] deals with NCI-H460 lung.
The test system of test [5] is HOP-92 NSCLC.
Test [6] relates to NCI-H522 lung.
Test [7] deals with A549/ATCC NSCLC.
Test [8] has as its system 786-0 renal.
In test [9] the test system is COLO 205 colon.
Test [10] relates to DU-145 prostate.
For test [11], the system named is K-562 leukemia.
For test [12], the system named is MALME-3M melanoma.
Test [13] deals with MDA-MB-231 breast.
Test [14] has as its system RXF 393 renal.
Test [15] deals with SF-268 CNS.
In test [16] the test system is SF-295 CNS.
Test [17] has as its system SF-539 CNS.
For test [18], the system named is UACC-257 melanoma.
In test [19] the test system is M14 melanoma.
In test [20] the test system is HOP-62 NSCLC.

Consider `CC(=O)Oc1ccc(C2(c3ccc(OC(C)=O)cc3)C(=O)Nc3ccccc32)cc1`, for which the growth is 41.5% (inactive) and 54.4% (inactive) in test [1]; 76.3% (inactive) and 82.9% (inactive) in test [2]; 33.1% (inactive) and 33.7% (inactive) in [3]; 104% (inactive) in test [4]; 68.4% (inactive) and 44.2% (inactive) in test [5]; 95.7% (inactive) and 83.2% (inactive) in test [6]. Moreover, the growth was 96.1% (inactive) and 98% (inactive) in [7]; 107% (inactive) and 93% (inactive) in [8]; 4.98% (active) and 17.2% (inactive) in test [9]; 89% (inactive) and 89.9% (inactive) in test [10]; 78.9% (inactive) and 93.8% (inactive) in test [11]; 128% (inactive) and 97.8% (inactive) in test [12]. For the same compound, the growth in [13] was 95.4% (inactive) and 87.4% (inactive); in test [14], 66.4% (inactive) and 76.9% (inactive); in test [15], 96.7% (inactive) and 100% (inactive); in [16] it was 71.8% (inactive) and 86.3% (inactive); in test [17] it was 97.2% (inactive) and 92.2% (inactive); in test [18], 110% (inactive) and 114% (inactive). Besides, the growth in [19] is 112% (inactive) and 99.4% (inactive).

For the compound `CCN(CC)C(=S)SCCO`, the growth is 93.3% (inactive) in test [1]; 99.3% (inactive) in test [2]; 97.1% (inactive) in test [3]; 104% (inactive) in test [4]; 109% (inactive) in test [5]; 95.5% (inactive) in [6]. Also, the growth in test [8] was 104% (inactive); in test [9] it was 114% (inactive); in [10] it was 107% (inactive); in test [11], 97% (inactive); in test [12], 99.7% (inactive); in [13], 101% (inactive). The growth was 106% (inactive) in test [14]; 102% (inactive) in [15]; 106% (inactive) in test [16]; 102% (inactive) in test [17]; 96.3% (inactive) in [18]; 106% (inactive) in test [19].

`NCCCCCC(=O)O`: the growth in [1] was 97.6% (inactive) and 104% (inactive) and 92.2% (inactive); in test [2] it was 101% (inactive) [middle of 4 runs]; in test [20], 99.7% (inactive) and 105% (inactive) and 97.7% (inactive); in [5] it was 97.2% (inactive) and 90.1% (inactive); in [6], 100% (inactive) [middle of 4 runs]; in test [7], 94.1% (inactive) and 100% (inactive) and 99.7% (inactive). The growth in test [8] is 107% (inactive) [middle of 4 runs]; in test [9] it was 114% (inactive) and 104% (inactive) and 95.2% (inactive); in [10], 124% (inactive) [middle of 4 runs]; in test [11], 112% (inactive) [middle of 4 runs]; in test [13] it was 112% (inactive) and 105% (inactive) and 109% (inactive); in test [14], 110% (inactive) and 113% (inactive) and 127% (inactive). Further, the growth in test [16] was 104% (inactive) [middle of 4 runs]; in [17], 101% (inactive) [middle of 4 runs]; in test [18], 102% (inactive) and 96.4% (inactive) and 105% (inactive); in test [19], 106% (inactive) [middle of 4 runs].

With `CC(=O)Nc1ccc2oc(=O)ccc2c1`, the growth in [1] is 101% (inactive); in test [2], 96.5% (inactive); in [3], 101% (inactive); in [4], 109% (inactive); in test [5] it was 95% (inactive); in [6], 93.3% (inactive). Also, the growth is 81.6% (inactive) in [8]; 107% (inactive) in [9]; 100% (inactive) in test [10]; 64.9% (inactive) in test [11]; 110% (inactive) in [12]; 94.6% (inactive) in [13]. In addition, the growth in [14] is 103% (inactive); in test [15] it was 114% (inactive); in [16], 108% (inactive); in [17], 99.1% (inactive); in test [18], 104% (inactive); in test [19] it was 100% (inactive).

Take `Oc1ccc(O)c(-c2ccccc2)c1`: the growth in test [1] was 63.1% (inactive); in test [2] it was 54.9% (inactive); in [3], 42.9% (inactive); in test [4] it was 19.7% (inactive); in [5], 85.8% (inactive); in test [6] it was -68.3% (active). The growth is 66.1% (inactive) in [7]; 65.6% (inactive) in test [8]; 85.9% (inactive) in [9]; 77.6% (inactive) in test [10]; 30.4% (inactive) in test [11]; 84.6% (inactive) in test [12]. The growth in test [13] is 66% (inactive); in test [14], 73.8% (inactive); in [15], 53.7% (inactive); in test [16], 17.7% (inactive); in test [17] it was 46.3% (inactive); in [18], 88.4% (inactive). Also, in test [19], the growth is 65.9% (inactive).

Regarding `CC(C)(C(=O)c1cccnc1)c1cccnc1`, the growth in [1] was 107% (inactive) and 133% (inactive); in [2] it was 96.6% (inactive) and 89.7% (inactive); in test [3] it was 92% (inactive) and 103% (inactive); in test [4], 103% (inactive) and 101% (inactive); in [5] it was 89.3% (inactive); in test [6], 93.5% (inactive) and 100% (inactive). The growth is 86.5% (inactive) and 108% (inactive) in test [7]; 103% (inactive) and 99.5% (inactive) in test [8]; 113% (inactive) and 117% (inactive) in test [9]; 112% (inactive) and 114% (inactive) in [10]; 104% (inactive) and 115% (inactive) in test [11]; 96.3% (inactive) and 125% (inactive) in test [12]. Also, the growth is 96.4% (inactive) and 119% (inactive) in [13]; 105% (inactive) and 119% (inactive) in test [14]; 107% (inactive) and 106% (inactive) in test [15]; 95.7% (inactive) and 124% (inactive) in test [16]; 99.5% (inactive) and 95.9% (inactive) in test [17]; 97.3% (inactive) and 115% (inactive) in test [18]. Further, the growth in test [19] was 101% (inactive) and 92.2% (inactive).
